# Measured values as given in the supplement of paper PMC7366291.
# Structures can show the parent of a compound that is named as a salt. ± gives the standard deviation of the averaged measurements.
# Test system: Danio rerio Tg(wt1b:EGFP) embryo, pronephros
# Experiment: glomerular width (mean of left and right), fold change vs DMSO control; higher = wider glomerulus
# Conditions: 25 µM; exposure: 24-48 hpf
# Method in brief: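 Distances and angles describing the pronephros were computed by a Fiji macro from 16 reference points set manually on maximum projections of dorsal images. These images came from dechorionated Tg(wt1b:EGFP) zebrafish embryos held in agarose-filled 96-well plates after exposure to 25 μM compound in 0.5% DMSO, in HEPES-buffered E3 with 0.003% PTU, from 24 to 48 hpf at 28.5°C. Any value more than 2 SD from the feature mean was excluded. Features are stated as fold change relative to the mean of same-day DMSO-treated embryos.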
row,Structure (SMILES),glomerular width
1,N=C(N=C(N)N)N1CCOCC1 [Moroxidine hydrochloride],1.07 ± 0.049
2,Cn1c(=O)c2nc[nH]c2n(C)c1=O [Theophylline monohydrate],0.999 ± 0.047
3,COc1cnc(NS(=O)(=O)c2ccc(N)cc2)nc1 [Sulfameter],1.01 ± 0.021
4,CC(Oc1ccccc1)C(=O)N[C@@H]1C(=O)N2[C@@H]1SC(C)(C)[C@@H]2C(=O)O (some centres undefined) [Phenethicillin potassium salt],0.963 ± 0.057
5,CO[C@H]1/C=C/O[C@@]2(C)Oc3c(C)c(O)c4c(c3C2=O)C2=NC3(CCN(CC(C)C)CC3)NC2=C(NC(=O)/C(C)=C\C=C\[C@H](C)[C@H](O)[C@@H](C)[C@@H](O)[C@@H](C)[C@H](OC(C)=O)[C@@H]1C)C4=O [Rifabutin],0.94 ± 0.1
6,NC1CCN(c2nc3c(cc2F)c(=O)c(C(=O)O)cn3-c2ccc(F)cc2F)C1 (centres undefined) [Tosufloxacin hydrochloride],1.07 ± 0.074
7,CCCN[C@H]1CCc2nc(N)sc2C1 [Pramipexole dihydrochloride],1.03 ± 0.049
8,CCN(CC)CCNC(=O)c1cc(S(C)(=O)=O)ccc1OC [Tiapride hydrochloride],0.902 ± 0.073
9,COc1cc([S+](C)[O-])ccc1-c1nc2cccnc2[nH]1 (centres undefined) [Sulmazole],1.05 ± 0.015
10,CC(C)/N=c1\cc2n(-c3ccc(Cl)cc3)c3ccccc3nc-2cc1Nc1ccc(Cl)cc1 [Clofazimine],1.06 ± 0.056
11,CCOC(=O)NNc1nncc2ccccc12 [Todralazine hydrochloride],0.993 ± 0.06
12,Nc1nc(/C(=C/CC(=O)O)C(=O)N[C@@H]2C(=O)N3C(C(=O)O)=CCS[C@H]23)cs1 [Ceftibuten],1.016 ± 0.0039
13,C[C@@H](O)[C@H]1C(=O)N2C(C(=O)O)=C(S[C@@H]3CN[C@H](C(=O)N(C)C)C3)[C@H](C)[C@H]12 [Meropenem],0.957 ± 0.021
14,Cc1cc(/C=C/c2ccc3cc(N(C)C)ccc3[n+]2C)c(C)n1-c1ccccc1 [Pyrvinium pamoate],0.975 ± 0.021
15,COc1cc(C(=O)NS(=O)(=O)c2ccccc2C)ccc1Cc1cn(C)c2ccc(NC(=O)OC3CCCC3)cc12 [Zafirlukast],0.9694 ± 0.0078
16,COc1ccc(CC(C)NCC(O)c2ccc(O)c(NC=O)c2)cc1 (centres undefined) [Formoterol fumarate],0.97 ± 0.051
17,OCCOCCN1CCN(C2=Nc3ccccc3Sc3ccccc32)CC1 [Quetiapine hemifumarate],1.07 ± 0.066

row,Structure (SMILES),glomerular width
1,Nc1ccn([C@@H]2O[C@H](CO)[C@@H](O)[C@@H]2O)c(=O)n1 [Cytarabine],1.06 ± 0.016
2,Cc1ncc([N+](=O)[O-])n1CC(C)O (centres undefined) [Secnidazole],0.9842 ± 0.0045
3,CN(C)CCCN1c2ccccc2CCc2ccccc21 [Imipramine hydrochloride],1.02 ± 0.14
4,CCOC(=O)C1=C[C@]2(CC)CCCN3CCc4c(n1c1ccccc41)[C@@H]32 [Vinpocetine],1.037 ± 0.0011
5,Clc1ccccc1CN1CCc2sccc2C1 [Ticlopidine hydrochloride],1.09 ± 0.048
6,c1ccc2[nH]c(-c3cscn3)nc2c1 [Tiabendazole],1.01 ± 0.12
7,CC(C(=O)O)c1ccc(-c2ccccc2)c(F)c1 (centres undefined) [Flurbiprofen],0.48 ± 0.02
8,Clc1ccc(C(Cn2ccnc2)OCc2ccsc2Cl)c(Cl)c1 (centres undefined) [Tioconazole],0.965 ± 0.013
9,COc1ccc([C@@H]2Sc3ccccc3N(CCN(C)C)C(=O)[C@@H]2OC(C)=O)cc1 [Diltiazem hydrochloride],1.24 ± 0.11
10,CCN(CC)C(C)CN1c2ccccc2Sc2ccccc21 (centres undefined) [Ethopropazine hydrochloride],1.03 ± 0.035
11,O=C(O[C@@H]1C[C@@H]2C[C@H]3C[C@H](C1)N2CC3=O)c1c[nH]c2ccccc12 [Dolasetron mesilate],1.01 ± 0.018
12,COCCCOc1ccnc(C[S+]([O-])c2nc3ccccc3[nH]2)c1C (centres undefined) [Rabeprazole Sodium salt],1.01 ± 0.019
13,C[C@]12CCC(=O)C=C1CC[C@@H]1[C@@H]2[C@@H](O)C[C@@]2(C)[C@H]1CC[C@]2(O)C(=O)CO [Hydrocortisone base],1.16 ± 0.081
14,Clc1ccc(COC(Cn2ccnc2)c2ccc(Cl)cc2Cl)c(Cl)c1 (centres undefined) [Miconazole],0.865 ± 0.069
15,CN(C)CCCN1c2ccccc2Sc2ccc(Cl)cc21 [Chlorpromazine hydrochloride],1.01 ± 0.1
16,CN(Cc1ccc(C(C)(C)C)cc1)Cc1cccc2ccccc12 [Butenafine Hydrochloride],0.9818 ± 0.007
17,CCOc1cc(CC(=O)N[C@@H](CC(C)C)c2ccccc2N2CCCCC2)ccc1C(=O)O [Repaglinide],0.943 ± 0.028
